# Measurements published in PubChem BioAssay (NCI).
# The panel holds about 83,000 compounds, 20% with a hit somewhere; the sample as a whole holds those more often.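 Growth was measured after 48 h exposure to one concentration of compound in 96-well plates. Values under 10 count as active.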 A number with no mark means an inactive call. The source made the active and inactive calls.
# Legend:
# Assay in all cases: NCI-60 one-dose screen, 48 h (100 = growth as untreated, 0 = no growth, -100 = all killed)
# Conditions in all cases: 10 µM unless noted
# HT29 colon = tested on: HT29 colon
# SNB-75 CNS = tested on: SNB-75 CNS
# SNB-19 CNS = tested on: SNB-19 CNS
# PC-3 prostate = tested on: PC-3 prostate
# SK-MEL-5 melanoma = tested on: SK-MEL-5 melanoma
# UACC-62 melanoma = tested on: UACC-62 melanoma
# SK-MEL-28 melanoma = tested on: SK-MEL-28 melanoma
# LOX IMVI melanoma = tested on: LOX IMVI melanoma
# SK-MEL-2 melanoma = tested on: SK-MEL-2 melanoma
# U251 CNS = tested on: U251 CNS
Structure (SMILES),growth (HT29 colon),growth (SNB-75 CNS),growth (SNB-19 CNS),growth (PC-3 prostate),growth (SK-MEL-5 melanoma),growth (UACC-62 melanoma),growth (SK-MEL-28 melanoma),growth (LOX IMVI melanoma),growth (SK-MEL-2 melanoma),growth (U251 CNS)
COc1ccc(C(=O)Nc2nc(-c3ccc(Cl)cc3)cs2)cc1,114%,98.7%,104%,98.3%,98.9%,102%,101%,–,–,–
CCCCC(C#N)C(N)=O (stereo not drawn),101%,95.6%,107%,88.2%,107%,102%,107%,98.4%,101%,–
c1ccc(-c2nnc(Nc3nnc(-c4ccccc4)s3)s2)cc1,106%,93.4%,111%,97.7%,100%,103%,112%,–,–,–
N#CCCN(CCO)c1ccccc1,93.7%,100%,101%,86.7%,99.9%,103%,108%,107%,101%,–
O=C(C(Br)Br)C(Br)C(Br)c1ccccc1 (stereo not drawn),-5.3% (active),115%,112%,101%,99.3%,95.2%,106%,53.3%,117%,–
Cc1nc(N)[nH]c(=O)c1C,107%,99.4%,95.4%,117%,108%,91.1%,120%,102%,-10.2% (active),–
OC(c1cc(C(F)(F)F)nc2c(C(F)(F)F)cccc12)C1CCCCN1 (stereo not drawn),-66.5% (active),33%,53.7%,36.7%,61.3%,76.6%,72.1%,11.9%,56.4%,–
Cc1scc2c1N(C(=O)CN1CCN(C)CC1)c1ccccc1NC2=O,104%,110%,111%,98%,–,109%,110%,99.7%,113%,–
Cc1cc(NCCCNc2ccnc3cc(Cl)ccc23)nc(N2CCN(C)CC2)n1,15.2%,76.6%,115%,–,–,33.4%,88.3%,–,–,69.7%
Cc1ccc([N+](=O)[O-])cc1NC(=O)Nc1cccc(F)c1,79.8%,90.2%,64.1%,–,–,–,108%,82.4%,86%,64.3%
CC(C)C(=O)Cc1cnccn1,108%,102%,102%,102%,109%,98.1%,116%,97%,109%,–
CCCCCCCC/C=C/CCCCCCCC1=NC(C)(C)CN1CC(C)O (stereo not drawn),-64.8% (active),32%,72.3%,42%,53.3%,3.95% (active),53.2%,-99.4% (active),33%,–
O=Cc1c[nH]c2ccc(NC(=O)OCc3ccccc3)cc12,89%,87.1%,89%,48.6%,–,90.4%,145%,105%,-19.1% (active),–
Cc1cccc(Cl)c1NC(=O)c1ccc2nc(NC(=O)NC3CC(C)(C)NC(C)(C)C3)sc2c1,59.3%,-18.9% (active),93.6%,66.3%,91.7%,–,116%,63.9%,121%,–
Cc1cc(C(=O)O)c(C)cc1C(=O)O,103%,97%,107%,–,–,–,108%,103%,104%,109%
NC(N)=N/N=C(/c1ccccc1)c1ccc(Cl)cc1,25.6%,56.1%,63.8%,72.8%,56.8%,74.4%,53.9%,74.4%,118%,–
CCN1C(=O)c2ccc3c4c(ccc(c24)C1=O)C(=O)N(CCCNCc1ccccc1OC)C3=O,-48.8% (active),-71.5% (active),-64.1% (active),–,–,-88.3% (active),3.31% (active),–,–,-86.3% (active)

Structure (SMILES),growth (HT29 colon),growth (SNB-75 CNS),growth (SNB-19 CNS),growth (PC-3 prostate),growth (SK-MEL-5 melanoma),growth (UACC-62 melanoma),growth (SK-MEL-28 melanoma),growth (LOX IMVI melanoma),growth (SK-MEL-2 melanoma),growth (U251 CNS)
C[C@]12CC[C@@H]3c4ccc(O)c([N+](=O)[O-])c4CC[C@H]3[C@@H]1CC[C@@H]2NS(=O)(=O)c1cccc(Br)c1,68.1%,47.2%,50.6%,15.9%,25.6%,35.4%,49.6%,–,–,–
COc1ccc(-c2csc(NC(=O)c3cc(OC)c(OC)c(OC)c3)n2)cc1,110%,102%,94%,90.9%,98.5%,89%,101%,–,–,–
O=C(O)c1ccc(NC(=O)c2ccc(Nc3ccnc(C(F)(F)F)c3)cc2)cc1,109%,98.7%,99.7%,99.4%,101%,107%,106%,–,–,–
COc1ccc(/C=N/NC(=O)c2ccc(S(C)(=O)=O)cc2)cc1OC,97.9%,85.9%,97.3%,88.5%,97.9%,92.7%,109%,102%,91%,–
O=C1Nc2ccccc2C12Nc1cc(Cl)ccc1S2 (stereo not drawn),95.4%,59.8%,94%,44.5%,81.7%,80.9%,138%,86.3%,130%,–
COc1cc(OC)c2sc(-c3ccc(-n4cncc4-c4ccc(N)cc4)cc3)nc2c1,62.6%,86.1%,71.2%,67.7%,56.6%,–,97.5%,62.7%,97.6%,–
COc1cc([C@@H]2c3cc4c(cc3C(O[C@@H]3O[C@@H]5CO[C@@H](c6cccs6)OC5[C@H](O)[C@H]3O)C3COC(=O)[C@@H]32)OCO4)cc(OC)c1O (stereo partly drawn),-24.8% (active),-37% (active),1.98% (active),4.52% (active),–,-54.3% (active),-29% (active),-37.3% (active),-47.3% (active),–
CCN1C[C@@H](C)n2c(c(O)c3c(=O)n(Cc4ccc(F)c(Cl)c4)nc(C(=O)NC)c32)C1=O,106%,20.2%,12%,69.4%,15.1%,-4.84% (active),28.9%,–,–,–
CN(C)c1cccc2c(S(=O)(=O)N[C@H]3CC[C@H]4[C@@H]5CCc6cc(O)ccc6[C@H]5CC[C@]34C)cccc12,2.71% (active),40.4%,62.5%,16.1%,41.5%,49.9%,54.7%,–,–,–
CCOc1nc(-c2ccccc2)cc2c(O)c(-c3nnco3)[nH]c(=O)c12,69%,55.2%,72.1%,–,–,56.9%,76.1%,–,–,32.7%
O=C(O)c1ccc(NC(=O)c2cccc(Nc3ccnc(C(F)(F)F)c3)c2)cc1,106%,105%,106%,105%,101%,108%,110%,–,–,–
Nc1ccc(C2=NN(c3ccccc3)C(c3ccc(Cl)cc3)C2)cc1 (stereo not drawn),19.5%,72.8%,78.1%,80.9%,–,89.5%,–,–,–,–
CC[N+](C)(CC)CCCC(C)Nc1ccnc2cc(Cl)ccc12 (stereo not drawn),111%,99.8%,–,98%,101%,105%,117%,99.7%,108%,98.8%
C=C(C[C@@](O)(C(=O)Oc1ccccc1)C(=O)C1CCCCC1)c1ccccc1,103%,72.3%,–,84.2%,96.3%,90.3%,98%,101%,–,95.8%
COc1ncc(-c2ccc3nccc(C#CCN4CCN(S(C)(=O)=O)CC4)c3c2)cc1NS(=O)(=O)c1ccc(F)cc1F,10.3%,-11.4% (active),–,0.156% (active),-92.3% (active),-54.9% (active),3.79% (active),-11.4% (active),0.951% (active),6.79% (active)
C/C(=C\CCc1ccsc1)CC/C=C(\C)CCCN1CCN(CCO)CC1,-34.4% (active),42.7%,64%,55.3%,–,-73.9% (active),58.1%,–,–,–
Oc1ccc(-c2nn(-c3ccccc3)cc2-c2nc3ccccc3s2)cc1,112%,101%,93.9%,–,92.3%,88.1%,117%,78.4%,135%,–
